# Test results taken from the supplement of paper PMC9694430.
# Structures can show the parent of a compound that is named as a salt.
# Tests used:
# Experiment in all cases: thermal shift delta Tm vs DMSO control; higher = stronger stabilization (binding)
# Settings in all cases: 12.5 µM; protein concentration 2 µM
# [1] = tested on: LOC_OS02G45750-cb003
# Method in brief: (§1)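 The melting temperature shift given here is a triplicate mean, measured against protein that received only DMSO. Melting temperatures came from Boltzmann fits of differential scanning fluorimetry data on E. coli-expressed, purified rice kinase domain constructs. Each 19.5 μl well contained 2 μM kinase, 100 mM potassium phosphate pH 7.5, 150 mM NaCl, 10% glycerol, 5 × SYPRO Orange and compound in DMSO. Plates were scanned from 25°C to 95°C at 0.05°C/s.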
# [2] = tested on: LOC_OS02G54510-cb004
# Method in brief: as §1
# [3] = tested on: LOC_OS03G04050-cb001
# Method in brief: as §1
# [4] = tested on: LOC_OS03G12390-cb001
# Method in brief: as §1
# [5] = tested on: LOC_OS03G27990-cb004
# Method in brief: as §1
# [6] = tested on: LOC_OS03G50450-cb001
# Method in brief: as §1
# [7] = tested on: LOC_OS03G50810-cb003
# Method in brief: as §1
# [8] = tested on: LOC_OS04G35114-cb001
# Method in brief: as §1
# [9] = tested on: T1, LOC_OS04G38480-cb003
# T1 sequence (whole entry): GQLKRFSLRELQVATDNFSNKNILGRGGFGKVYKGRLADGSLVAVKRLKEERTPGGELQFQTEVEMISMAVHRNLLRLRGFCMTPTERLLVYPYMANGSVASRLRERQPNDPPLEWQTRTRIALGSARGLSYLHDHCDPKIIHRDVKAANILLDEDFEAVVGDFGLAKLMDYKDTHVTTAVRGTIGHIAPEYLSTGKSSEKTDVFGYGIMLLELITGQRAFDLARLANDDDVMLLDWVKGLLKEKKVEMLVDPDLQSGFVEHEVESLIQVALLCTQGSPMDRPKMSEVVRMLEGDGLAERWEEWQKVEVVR
# Method in brief: as §1
# [10] = tested on: T2, LOC_OS04G41100-cb001
# T2 sequence (whole entry): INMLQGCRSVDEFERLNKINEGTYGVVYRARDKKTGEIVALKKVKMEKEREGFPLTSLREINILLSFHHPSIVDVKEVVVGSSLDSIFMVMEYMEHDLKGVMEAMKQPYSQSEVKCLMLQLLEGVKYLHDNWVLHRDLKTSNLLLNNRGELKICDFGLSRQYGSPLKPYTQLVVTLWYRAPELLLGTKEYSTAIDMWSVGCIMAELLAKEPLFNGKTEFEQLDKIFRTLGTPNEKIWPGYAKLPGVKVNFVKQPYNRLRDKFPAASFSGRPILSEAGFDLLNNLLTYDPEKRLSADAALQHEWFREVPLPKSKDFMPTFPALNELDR
# Method in brief: as §1
SMILES,thermal shift delta Tm [1],thermal shift delta Tm [2],thermal shift delta Tm [3],thermal shift delta Tm [4],thermal shift delta Tm [5],thermal shift delta Tm [6],thermal shift delta Tm [7],thermal shift delta Tm [8],thermal shift delta Tm [9],thermal shift delta Tm [10]
COc1cc(Nc2ncc(F)c(Nc3ccc4c(n3)NC(=O)C(C)(C)O4)n2)cc(OC)c1OC,6.19 °C,4.62 °C,0.45 °C,9.67 °C,2.62 °C,10.5 °C,5.15 °C,2.97 °C,4.12 °C,0.74 °C
C[C@@H]1COCCN1c1cc(=O)n2c(n1)N(Cc1cncc(Cl)c1)[C@H](C(F)(F)F)CC2,0.59 °C,0.31 °C,0.37 °C,0.19 °C,0.22 °C,0.04 °C,0.46 °C,0.41 °C,1.55 °C,0.39 °C
CN1CCN(c2cccc(Nc3nc4c(-c5ccc(S(C)(=O)=O)cc5)cccn4n3)c2)CC1,2.02 °C,0.36 °C,0.44 °C,0.47 °C,1.72 °C,2.95 °C,1.65 °C,2.23 °C,1.42 °C,0.46 °C
C=CC(=O)Nc1ccc(CN2C(=O)N(c3cc(OC)cc(OC)c3)Cc3cnc(Nc4ccc(N5CCN(C)CC5)cc4)nc32)cc1,1.47 °C,1.08 °C,0.74 °C,0.1 °C,0.49 °C,0.33 °C,0.75 °C,1.29 °C,2.8 °C,0.83 °C
C=CC(=O)Nc1cccc(C)c1Nc1ncc2cc(-c3c(Cl)c(OC)cc(OC)c3Cl)ccc2n1,1.09 °C,0.44 °C,0.49 °C,-0.06 °C,0.28 °C,0.23 °C,0.27 °C,0.49 °C,2.08 °C,0.27 °C
C=CC(=O)Nc1cc(Nc2nccc(-c3c[nH]c4ccccc34)n2)c(OC)cc1N(C)CCN(C)C,1.45 °C,0.35 °C,0.7 °C,5.75 °C,0.52 °C,0.87 °C,1.28 °C,4.03 °C,2.42 °C,0.37 °C
C[C@H]1[C@H](C)CC[C@]2(C(=O)O)CC[C@]3(C)C(=CC[C@@H]4[C@@]5(C)C[C@@H](O)[C@H](O)[C@@](C)(CO)[C@@H]5CC[C@]43C)[C@H]12 [Asiatic Acid],0.12 °C,-0.04 °C,0.11 °C,-0.01 °C,0.08 °C,0.19 °C,0.31 °C,-0.09 °C,0.96 °C,0.3 °C
COc1ccc(F)c(F)c1C(=O)c1cnc(NC2CCN(S(C)(=O)=O)CC2)nc1N,1.63 °C,-0.08 °C,0.26 °C,-0.05 °C,0.19 °C,0.18 °C,0.05 °C,0.62 °C,1.07 °C,0.79 °C
CN1CCCN(C(=O)c2cccc(-c3ccc(/C=C4/C(=O)Nc5ccc(Cl)cc54)o3)c2)CC1,5.04 °C,0.59 °C,0.65 °C,3.37 °C,1.12 °C,0.49 °C,2.85 °C,4.61 °C,2.24 °C,1.74 °C
C=CC(=O)Nc1cccc(Oc2nc(Nc3ccc(N4CCN(C)CC4)cc3)nc3ccsc23)c1,1.44 °C,0.64 °C,0.99 °C,1.24 °C,1.38 °C,1.3 °C,1.96 °C,2.13 °C,2.26 °C,0.71 °C
O=c1c(O)c(-c2cc(O)c(O)c(O)c2)oc2cc(O)cc(O)c12 [Myricetin],0.6 °C,-0.42 °C,1.12 °C,1.2 °C,1.89 °C,2.61 °C,-0.73 °C,2.51 °C,3.89 °C,0.92 °C
CNC(=O)c1ccc(-c2cnc3ncc(Cc4ccc5ncccc5c4)n3n2)cc1F,0.61 °C,0.23 °C,0.48 °C,-0.1 °C,0.21 °C,0.36 °C,0.27 °C,0.19 °C,2.02 °C,0.27 °C
COc1cccc2cc(-c3nc([C@H]4CC[C@H](C(=O)O)CC4)n4ncnc(N)c34)[nH]c12,0.26 °C,0.38 °C,0.31 °C,0.34 °C,0.03 °C,0.32 °C,0.58 °C,3.43 °C,0.98 °C,0.32 °C
CC(C)c1cnn2c(NCc3ccccc3-n3cccn3)nc(OC3CCCNC3)nc12 (stereo not given),0.32 °C,-0.14 °C,0.32 °C,0.22 °C,0.11 °C,0.09 °C,0.5 °C,0.48 °C,1.13 °C,0.57 °C
Cc1cc2c(F)c(Oc3ncnn4cc(OC[C@@H](C)OC(=O)[C@H](C)N)c(C)c34)ccc2[nH]1,1.3 °C,-0.11 °C,0.25 °C,-0.23 °C,1.72 °C,-0.29 °C,0.18 °C,5.17 °C,0.59 °C,0.68 °C
CC#CC(=O)N1CC[C@@H](n2c(=O)n(-c3ccc(Oc4ccccc4)cc3)c3c(N)ncnc32)C1 [ONO-4059 (GS-4059) hydrochloride],0.78 °C,0.65 °C,0.51 °C,-0.67 °C,0.44 °C,0.4 °C,0.3 °C,0.12 °C,0.62 °C,0.03 °C
O=c1ccc2ccc(O)c(O)c2o1 [Daphnetin],1.1 °C,0.54 °C,0.75 °C,-0.23 °C,0.69 °C,1.08 °C,0.83 °C,0.8 °C,1.96 °C,0.36 °C
COc1cc2ncnc(Nc3ccc(O)c(Br)c3)c2cc1OC,1.02 °C,0.71 °C,0.44 °C,4.5 °C,2.33 °C,-0.05 °C,2.28 °C,4.51 °C,2.11 °C,0.46 °C
OC(c1cc(-c2ccc(Cl)cc2)nc2ccccc12)C1CCCCN1 (stereo not given) [Vacquinol-1],1.11 °C,-0.34 °C,0.42 °C,0.39 °C,0.57 °C,1.11 °C,0.65 °C,0.88 °C,1.95 °C,0.59 °C
Cc1ccc(NC(=O)c2ccc(CN3CCN(C)CC3)cc2)cc1Nc1nc(-c2cccnc2)cs1 [Masitinib (AB1010)],0.39 °C,0.33 °C,0.47 °C,0.28 °C,0.29 °C,0.58 °C,0.26 °C,0.04 °C,0.69 °C,0.53 °C
